{"source": "ChEMBL document CHEMBL3988442", "about": "“University of Dundee, Small-Polar-MMV Screening Library” (2021)", "biological_target": "T1, Methionyl-tRNA synthetase, putative (Leishmania donovani (strain BPK282A1)) (UniProt E9BF75)", "T1 sequence (whole entry)": "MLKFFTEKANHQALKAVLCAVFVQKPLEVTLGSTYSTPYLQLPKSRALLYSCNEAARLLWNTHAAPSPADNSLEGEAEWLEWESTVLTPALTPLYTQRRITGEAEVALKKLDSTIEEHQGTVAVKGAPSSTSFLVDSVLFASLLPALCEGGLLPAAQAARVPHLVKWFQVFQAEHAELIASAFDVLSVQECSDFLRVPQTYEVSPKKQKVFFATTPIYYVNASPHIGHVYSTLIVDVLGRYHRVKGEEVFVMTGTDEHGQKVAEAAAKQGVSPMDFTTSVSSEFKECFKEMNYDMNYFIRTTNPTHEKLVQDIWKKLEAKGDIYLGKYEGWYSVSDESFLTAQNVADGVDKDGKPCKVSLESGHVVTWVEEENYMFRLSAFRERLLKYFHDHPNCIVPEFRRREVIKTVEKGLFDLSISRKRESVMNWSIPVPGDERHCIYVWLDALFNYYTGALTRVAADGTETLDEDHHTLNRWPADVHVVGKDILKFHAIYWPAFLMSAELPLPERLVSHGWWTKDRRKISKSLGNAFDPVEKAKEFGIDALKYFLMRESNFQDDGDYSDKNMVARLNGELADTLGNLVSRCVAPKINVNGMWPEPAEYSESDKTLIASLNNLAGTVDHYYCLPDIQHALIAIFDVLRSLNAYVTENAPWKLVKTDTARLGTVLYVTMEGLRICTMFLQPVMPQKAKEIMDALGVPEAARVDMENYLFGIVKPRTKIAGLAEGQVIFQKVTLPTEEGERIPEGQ", "experiment": "Leishmania donovani Methionine tRNA synthetase (LdMetRS):v7. Dose response assay", "type": "functional", "set-up": "conc 80 nM, time 150 minutes", "data": [{"smiles": "O=C(c1c[nH]cn1)N1CCC(F)(F)C2(CCN(c3ccccn3)C2)C1", "note": "(stereo not given)", "values": [{"measurement": "PXC50", "setting": "MAX_EFFECT 10.79812207", "value": "< 4"}, {"measurement": "PXC50", "setting": "MAX_EFFECT 12.40740741", "value": "< 4"}]}, {"smiles": "Cc1cc2c(N3CCN(C)CC3)nc(-c3cccnc3)nc2s1", "values": [{"measurement": "PXC50", "setting": "MAX_EFFECT 6.010928962", "value": "< 4"}, {"measurement": "PXC50", "setting": "MAX_EFFECT 7.486631016", "value": "< 4"}]}, {"smiles": "NCc1ccc(Cl)cc1Cl", "values": [{"measurement": "PXC50", "setting": "MAX_EFFECT 13.60691145", "value": "< 3"}, {"measurement": "PXC50", "setting": "MAX_EFFECT 15.77946768", "value": "< 3"}]}, {"smiles": "Cc1cc(C)n(-c2nc(N(C)C)c3c4c(sc3n2)CCCC4)n1", "values": [{"measurement": "PXC50", "setting": "BOTTOM 3.265302341, HILLSLOPE 1.809282706, MAX_EFFECT 78.125, TOP 100.0", "value": 4.28}, {"measurement": "PXC50", "setting": "BOTTOM 6.620107204, HILLSLOPE 2.145601955, MAX_EFFECT 79.8245614, TOP 100.0", "value": 4.28}]}, {"smiles": "COCCNc1nc(CN2CCCC2)nc2sc3c(c12)CCCC3", "values": [{"measurement": "PXC50", "setting": "MAX_EFFECT 13.54166667", "value": "< 4"}, {"measurement": "PXC50", "setting": "MAX_EFFECT 14.03508772", "value": "< 4"}]}, {"smiles": "CCc1nc(NCCCOC(C)C)c2c3c(sc2n1)CCC3", "values": [{"measurement": "PXC50", "setting": "MAX_EFFECT 10.56511057", "value": "< 4"}, {"measurement": "PXC50", "setting": "MAX_EFFECT 12.06030151", "value": "< 4"}]}, {"smiles": "COCCNC(=O)c1ccc2ccc(N3CCN(CC4CC4)CC3)n2c1", "values": [{"measurement": "PXC50", "setting": "BOTTOM 5.874206897, HILLSLOPE 1.640597442, MAX_EFFECT 51.96261682, TOP 70.05301325", "value": 4.26}, {"measurement": "PXC50", "setting": "MAX_EFFECT 46.71201814", "value": "< 4"}]}, {"smiles": "Cc1nc(NC(C(=O)O)C(C)C)c2c3c(sc2n1)CCC3", "note": "(stereo not given)", "values": [{"measurement": "PXC50", "setting": "MAX_EFFECT 7.537688442", "value": "< 4"}, {"measurement": "PXC50", "setting": "MAX_EFFECT 7.616707617", "value": "< 4"}]}, {"smiles": "Cc1nc(N2CCN(C3CCOCC3)CC2)c2ccsc2n1", "values": [{"measurement": "PXC50", "setting": "MAX_EFFECT 2.659574468", "value": "< 4"}, {"measurement": "PXC50", "setting": "MAX_EFFECT 4.663212435", "value": "< 4"}]}, {"smiles": "COc1cccc(-c2cc(C(F)(F)F)nc(N(C)C)n2)c1", "values": [{"measurement": "PXC50", "setting": "MAX_EFFECT 5.18134715", "value": "< 4"}, {"measurement": "PXC50", "setting": "MAX_EFFECT 6.914893617", "value": "< 4"}]}, {"smiles": "Cc1cc2c(N3CCCCC3)nc(-c3cccnc3)nc2s1", "values": [{"measurement": "PXC50", "setting": "MAX_EFFECT 30.15075377", "value": "< 4"}, {"measurement": "PXC50", "setting": "MAX_EFFECT 37.1007371", "value": "< 4"}]}, {"smiles": "Cc1nc(NCC(C)(C)O)c2c3c(sc2n1)CCCC3", "values": [{"measurement": "PXC50", "setting": "MAX_EFFECT 11.84210526", "value": "< 4"}, {"measurement": "PXC50", "setting": "MAX_EFFECT 12.5", "value": "< 4"}]}, {"smiles": "CCc1nc(NCCOC)c2c3c(sc2n1)CCC3", "values": [{"measurement": "PXC50", "setting": "MAX_EFFECT 5.793450882", "value": "< 4"}, {"measurement": "PXC50", "setting": "MAX_EFFECT 9.41475827", "value": "< 4"}]}, {"smiles": "CN(C)CCNC(=O)c1ccc2ccc(N(C)CC3CC3)n2c1", "values": [{"measurement": "PXC50", "setting": "MAX_EFFECT 42.17687075", "value": "< 4"}, {"measurement": "PXC50", "setting": "MAX_EFFECT 43.73831776", "value": "< 4"}]}, {"smiles": "CS(=O)(=O)Nc1cccc2c(=O)cc(C(=O)NCC3CCCCC3)oc12", "values": [{"measurement": "PXC50", "setting": "MAX_EFFECT 0.797448166", "value": "< 4"}, {"measurement": "PXC50", "setting": "MAX_EFFECT 2.111324376", "value": "< 4"}]}, {"smiles": "O=C(c1cc[nH]n1)N1CCC(F)(F)C2(CCN(c3ccccn3)C2)C1", "note": "(stereo not given)", "values": [{"measurement": "PXC50", "setting": "MAX_EFFECT 8.450704225", "value": "< 4"}, {"measurement": "PXC50", "setting": "MAX_EFFECT 10.92592593", "value": "< 4"}]}, {"smiles": "Cc1sc2nc(CN3CCCC3)nc(NC3CCCC3)c2c1C", "values": [{"measurement": "PXC50", "setting": "MAX_EFFECT 34.69387755", "value": "< 4"}, {"measurement": "PXC50", "setting": "MAX_EFFECT 40.15151515", "value": "< 4"}]}, {"smiles": "O=c1cc(NCCCNCc2cc(C(F)(F)F)cs2)[nH]c2ccccc12", "values": [{"measurement": "PXC50", "setting": "BOTTOM -2.424501326, HILLSLOPE 1.220462925, MAX_EFFECT 102.3310023, TOP 102.5192077", "value": 5.71}, {"measurement": "PXC50", "setting": "BOTTOM -3.989177117, HILLSLOPE 1.235768434, MAX_EFFECT 100.0, TOP 101.1477832", "value": 5.75}]}, {"smiles": "COCCNc1nc(-n2nc(C)cc2C)nc2sc3c(c12)CCCC3", "values": [{"measurement": "PXC50", "setting": "BOTTOM 1.301145561, HILLSLOPE 1.464534306, MAX_EFFECT 52.38095238, TOP 100.0", "value": 4.33}, {"measurement": "PXC50", "setting": "BOTTOM -0.0791, HILLSLOPE 1.372664479, MAX_EFFECT 81.02766798, TOP 100.0", "value": 4.48}]}, {"smiles": "Cc1nc(NCc2cccnc2)c2c3c(sc2n1)CC(C)CC3", "note": "(stereo not given)", "values": [{"measurement": "PXC50", "setting": "MAX_EFFECT 20.10178117", "value": "< 4"}, {"measurement": "PXC50", "setting": "MAX_EFFECT 27.4559194", "value": "< 4"}]}, {"smiles": "Fc1cccc(OC[C@@H]2CCCN2)c1Oc1ccc(Cl)cc1", "values": [{"measurement": "PXC50", "setting": "MAX_EFFECT 8.488612836", "value": "< 4"}, {"measurement": "PXC50", "setting": "MAX_EFFECT 13.00639659", "value": "< 4"}]}, {"smiles": "CC(C)(N)c1cc(Cl)cc(Cl)c1", "values": [{"measurement": "PXC50", "setting": "MAX_EFFECT 14.47084233", "value": "< 3"}, {"measurement": "PXC50", "setting": "MAX_EFFECT 21.86311787", "value": "< 3"}]}, {"smiles": "COCCNC(=O)c1ccc2ccc(N3CCN(S(C)(=O)=O)CC3)n2c1", "values": [{"measurement": "PXC50", "setting": "BOTTOM 1.198316498, HILLSLOPE 2.008751015, MAX_EFFECT 51.91956124, TOP 53.93938429", "value": 4.75}, {"measurement": "PXC50", "setting": "MAX_EFFECT 47.36842105", "value": "< 4"}]}, {"smiles": "CS(=O)(=O)N1CCN(c2ccc3ccc(C(=O)NC4CCN(c5ncccn5)CC4)cn23)CC1", "values": [{"measurement": "PXC50", "setting": "BOTTOM 1.498519447, HILLSLOPE 2.25926472, MAX_EFFECT 69.85645933, TOP 69.17206782", "value": 4.97}, {"measurement": "PXC50", "setting": "BOTTOM 9.613017987, HILLSLOPE 3.179249655, MAX_EFFECT 74.58866545, TOP 74.15419217", "value": 4.86}]}, {"smiles": "CS(=O)(=O)N1CCN(c2ccc3ccc(C(=O)NCCn4cccn4)cn23)CC1", "values": [{"measurement": "PXC50", "setting": "BOTTOM 1.569537618, HILLSLOPE 2.334941078, MAX_EFFECT 65.07177033, TOP 65.29640188", "value": 4.95}, {"measurement": "PXC50", "setting": "BOTTOM 7.030389685, HILLSLOPE 2.531896239, MAX_EFFECT 68.73857404, TOP 69.44063033", "value": 4.79}]}, {"smiles": "CN(C)C(=O)N1CCN(c2ccc3ccc(C(=O)NC4CC4)cn23)CC1", "values": [{"measurement": "PXC50", "setting": "BOTTOM 3.433705082, HILLSLOPE 1.394575879, MAX_EFFECT 54.57943925, TOP 100.0", "value": 4.05}, {"measurement": "PXC50", "setting": "MAX_EFFECT 48.07256236", "value": "< 4"}]}, {"smiles": "Cc1nc(N2CCN(c3ccccc3O)CC2)c2c3c(sc2n1)CCC3", "values": [{"measurement": "PXC50", "setting": "BOTTOM -0.0879, HILLSLOPE 1.043556985, MAX_EFFECT 58.82352941, TOP 100.0", "value": 4.16}, {"measurement": "PXC50", "setting": "BOTTOM -4.305210646, HILLSLOPE 1.068745934, MAX_EFFECT 61.20218579, TOP 100.0", "value": 4.17}]}, {"smiles": "Cc1sc(C)c(C(F)(F)F)c1CNCCCNc1cc(=O)c2ccccc2[nH]1", "values": [{"measurement": "PXC50", "setting": "BOTTOM -1.155419978, HILLSLOPE 1.172834864, MAX_EFFECT 100.9302326, TOP 101.3032533", "value": 5.58}, {"measurement": "PXC50", "setting": "BOTTOM -1.471807315, HILLSLOPE 1.111829353, MAX_EFFECT 101.8648019, TOP 104.5162556", "value": 5.56}]}, {"smiles": "CCC(=O)N1CCC(c2ncc3c(n2)CCNC3)CC1", "values": [{"measurement": "PXC50", "setting": "MAX_EFFECT 1.814058957", "value": "< 4"}, {"measurement": "PXC50", "setting": "MAX_EFFECT 14.20560748", "value": "< 4"}]}, {"smiles": "Cc1cc(C(F)(F)F)nc(N2CCN(Cc3nccn3C)CC2)n1", "values": [{"measurement": "PXC50", "setting": "MAX_EFFECT 3.571428571", "value": "< 4"}, {"measurement": "PXC50", "setting": "MAX_EFFECT 6.313131313", "value": "< 4"}]}]}
